In PubChem BioAssay (NCI):
This is part of a sample that, as a whole, favours compounds with a hit. Of some 83,000 tested, about 20% had one in any assay.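 Cell lines were cultured in 96-well plates, exposed to a single compound concentration, and assessed for percent growth 48 hours later.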 Values without a mark were called inactive. Calls of active or inactive are those of the source. The calls were made as follows: active = growth percent below 10; inactive = the rest.

How the values were obtained:
Test in all cases: NCI-60 one-dose screen, 48 h (100 = growth as untreated, 0 = no growth, -100 = all killed)
Settings in all cases: 10 µM unless noted
[1] = system: T-47D breast
[2] = system: BT-549 breast
[3] = system: MDA-MB-435 melanoma
[4] = system: SW-620 colon
[5] = system: MCF7 breast
[6] = system: HCT-116 colon
[7] = system: HCC-2998 colon
[8] = system: KM12 colon

| Compound | growth [1] | growth [2] | growth [3] | growth [4] | growth [5] | growth [6] | growth [7] | growth [8] |
| --- | --- | --- | --- | --- | --- | --- | --- | --- |
| Cc1cc2c(O)c(-c3cc(Cl)ccc3Cl)c3sc(=O)oc3c2cc1C | 32.4% | 81.7% | 47.3% | 57.8% | 60.9% | 36.2% | 102% | 59.1% |
| C/C(=C(/c1ccc(Cl)cc1)c1ccc(OCCN2CCCC2)cc1)c1ccc(Cl)cc1 | 59.5% | 96.5% | 89.6% | 54.6% | 34.1% | 50.4% | 102% | 52.4% |
| COP(=O)(OC)C(C)(C)CC(=O)CC(C#N)(C#N)C(C#N)C#N | 106% | 96.2% | 104% | 104% | 92.1% | 92.4% | 92.6% | 104% |
| N=C(N)c1ccc(-c2ccc(-c3cc(Cl)cc(Cl)c3)o2)o1 | -58.3% (active) | 88.8% | -92.8% (active) | -87.4% (active) | -77.6% (active) | -69.4% (active) | -77.8% (active) | -78.9% (active) |
| COc1ccc2nc3ccc(OC)cc3c(SCCCN)c2c1 | 76.5% | 95.5% | 87.3% | 18.3% | 28.7% | -49.8% (active) | 105% | 83.2% |
| O=C(/C=C/c1cccs1)c1ccc(Cl)nc1 | 97.3% | 101% | 94.2% | 105% | 67.7% | 91.1% | 111% | 104% |
| N#Cc1cccc(F)c1 | 101% | 111% | 105% | 109% | 112% | 106% | 118% | 110% |
| CCN(CC)C(=S)SC(SC(=S)N(CC)CC)C(=O)c1nnn(-c2ccc([N+](=O)[O-])cc2)c1C | 76.4% | 109% | 101% | 95.5% | 59.3% | 95.7% | 104% | 98% |
| Cc1ccc(Sc2oc(-c3ccc(C)cc3)nc2[P+](c2ccccc2)(c2ccccc2)c2ccccc2)cc1 | 1.57% (active) | -30.9% (active) | -30.3% (active) | -5.3% (active) | -23.8% (active) | 2.12% (active) | 1.79% (active) | -52.8% (active) |
| CCCC(=O)NC(c1ccc2c(c1)OCO2)c1ccc2cccnc2c1O (stereo not given) | 19.8% | 34.6% | 26.9% | 25.7% | 5.86% (active) | 11.8% | 38% | 30.6% |
| CC(C)(C)c1cc(-c2nc3ccc(N4CCN(S(C)(=O)=O)CC4)cc3[nH]2)cc(C(C)(C)C)c1O | 76.6% | 102% | 94% | 97.2% | 76.4% | 81.7% | 103% | 27.6% |
| COc1cc(-c2cc(-c3cccs3)c(C#N)c(N3CCOCC3)n2)cc(OC)c1OC | 89% | 75.8% | 92.8% | 4.28% (active) | 61.9% | 51.7% | 86.4% | 105% |
| CN1CCN(Cc2ccc3c(NNC(=O)c4ccccc4)nc4cc(F)ccc4n23)CC1 | 24.7% | 49% | 28.1% | 25.3% | 13.9% | 27% | 32.1% | 20% |
| COC(=O)CCC(=O)C(=O)OC | 61.3% [10 mM] | -12.2% [10 mM] (active) | 29.2% [10 mM] | 29.9% [10 mM] | 49.8% [10 mM] | 9.17% [10 mM] (active) | -38.5% [10 mM] (active) | 2.17% [10 mM] (active) |
| CCCCCCC1(C)NCCO1 (stereo not given) | 108% | 103% | 109% | 106% | 99.7% | 106% | 99.2% | 106% |
